The record followed here is PubChem BioAssay (NCATS).

Records with an inconclusive call do not appear. Calls of active or inactive are those of the source.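 The calls were made as follows: active = compounds whose dose-response curve shows a full or clear partial loss of cell viability, called from curve shape rather than a numeric limit; inconclusive = weak partial curves or an effect only at the top dose; inactive = no dose-dependent loss of viability.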
Potency is read from the fitted curve at half-maximal effect.

A short description of this test: Cell Viability - Hek293 (AID 427).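 Also: cells exposed to compound for 40 hours at 37 °C before reading.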 The note with it: qHTS. From the text:
NIH Chemical Genomics Center [NCGC]
NIH Molecular Libraries Screening Centers Network [MLSCN]
National Institutes of Environmental Health Sciences [NIEHS]
National Toxicology Program [NTP]
We have developed a 1536-well cell-based assay for quantitative high throughput screening (qHTS) against a number of cell lines to determine in vitro cytotoxicity of small molecules. This particular assay uses the Hek 293 cell line which is derived from human embryonic kidney cells (transformed with adenovirus).
NCGC Assay Protocol Summary:
The CellTiter-Glo luminescent cell viability assay (Promega) is a homogeneous method to measure the number of viable cells in culture. The end point readout of this assay is based on quantitation of intracellular ATP, an indicator of metabolic activity, using the luciferase reaction. Luciferase catalyzes the oxidation of beetle Luciferin to oxyluciferin and light in the presence of ATP. The luminescent signal is proportional to amount of ATP present.
Using the CellTiter-Glo luminescent cell viability assay, the amount of cellular ATP was measured in the Hek293 cell line with complete culture medium following compound treatment for 40 hours. The assay was performed in opaque white Kalypsys 1536-well plates. In the screen, tamoxifen and doxorubicin were used as positive controls. Library compounds were measured for their ability to cause acute toxicity in the cell line, as reflected by a decrease in intracellular ATP levels, in a concentration-dependent manner. Data were normalized to the controls for basal activity (DMSO only) and 100% inhibition (100 uM tamoxifen). AC50 values were determined from concentration-response data modeled with the standard Hill equation.
qHTS protocol fo CellTiter Glo Hek 293 cellular assay
[Step] [Parameter] [Value] [Description]
2. Time; 5 hr; 37 °C incubation
4. Controls; 23 nL; Tamoxifen 0.34 uM to 100 uM & Doxorubicin 0.02 nM to 100 uM
5. Time; 40 hr; 37 °C incubation
6. Reagent; 5 uL; CellTiter Glo reagent
7. Time; 20 min; Room Temperature
8. Detection; Luminescence; Viewlux plate reader
Keywords: cell viability, cytotoxicity, Hek293 cell line, luminescence, NTPHTS, NTPHTS_NCGC, NIEHS, EPA, DSSTox, MLSMR, MLSCN, NIH Roadmap, qHTS, NCGC
On the technique in general: qHTS replaces the single test concentration by a dilution series.
As for `CC(C)=C1CCC(C)CC1=O` (stereo not given), the Potency was > 92 µM (inactive).

On to `CCC(C)(C)C`, for which the Potency was > 92 µM (inactive). Under `C1CCC2OC2C1` (stereo not given) stands > 92 µM (inactive); under `CCC1CO1` (stereo not given), > 92 µM (inactive); under `CC(=O)c1ccccc1[N+](=O)[O-]`, > 92 µM (inactive).

In the case of `Nc1cccc(S(=O)(=O)O)c1`, the Potency was > 92 µM (inactive).

In the case of `CCN(C(=O)N(CC)c1ccccc1)c1ccccc1`, the Potency was > 92 µM (inactive).

Take `CCC(=O)/C=C/C1C(C)=CCCC1(C)C` (stereo not given): the Potency was > 92 µM (inactive). For `O=C(Cl)c1cccc([N+](=O)[O-])c1`, the Potency was > 92 µM (inactive). For `Cc1ccc(Cl)cc1`, the Potency is > 92 µM (inactive).

Regarding `CCC=O`, the Potency was > 92 µM (inactive). Under `BrC/C=C/CBr` stands > 92 µM (inactive); under `C=C(C)C(=O)OCCCCCC`, > 92 µM (inactive).

On to `C=C(C)OC(C)=O`, for which the Potency is > 92 µM (inactive). Under `CCCCCCC(=O)O` stands > 92 µM (inactive); under `O=Cc1ccc(C(=O)O)cc1`, > 92 µM (inactive); under `CCOC(=O)C(C)C(C)=O` (stereo not given), > 92 µM (inactive). For `CCCCN(CCO)CCCC`, the Potency was > 92 µM (inactive).

With `Cc1c(C(=O)O)cccc1[N+](=O)[O-]`, the Potency is > 92 µM (inactive). The same measure for `CCCCCCO`: > 92 µM (inactive). Under `O=C(O[C@@H](C(=O)O)[C@@H](OC(=O)c1ccccc1)C(=O)O)c1ccccc1` stands > 92 µM (inactive); under `Cc1cccc(C)c1`, > 92 µM (inactive). The same measure for `CCc1ccccc1O`: > 92 µM (inactive); for `COc1cccc2sc(N)nc12`: > 92 µM (inactive). Regarding `C[C@@H]1CC2(OC3C[C@@]4(C)C5=CC[C@H]6C(C)(C)C(O[C@@H]7OC[C@@H](O)[C@H](O)[C@H]7O)CC[C@@]67C[C@@]57CC[C@]4(C)C31)OC(O)C1(C)OC21` (stereo not given in full), the Potency is > 92 µM (inactive). In the case of `CCOc1ccc(NC(C)=O)cc1N`, the Potency is > 92 µM (inactive).

Take `O=C(O)c1ccccc1Cl`: the Potency is > 92 µM (inactive). Under `Cc1ccc2ccccc2c1[N+](=O)[O-]` stands > 92 µM (inactive); under `O=C(Cl)c1ccccc1[N+](=O)[O-]`, > 92 µM (inactive); under `CN(C)CCCCl`, > 92 µM (inactive). The same measure for `CC(C)Nc1ccccc1`: > 92 µM (inactive).

As to `Cc1cc(C)cc([N+](=O)[O-])c1`, the Potency is > 92 µM (inactive). With `O=C(O)c1ccccc1C(=O)O`, the Potency was > 92 µM (inactive). `CN(C)CCCNCCCN`: the Potency is > 92 µM (inactive). Under `Cc1cccc(C(=O)O)c1` stands > 92 µM (inactive); under `Cc1cc(C2(c3cc(C)c(O)cc3C)OS(=O)(=O)c3ccccc32)c(C)cc1O`, > 92 µM (inactive); under `Clc1cc(Cl)cc(Cl)c1`, > 92 µM (inactive). For `O=C(O)c1cc(Cl)cc(Cl)c1`, the Potency was > 92 µM (inactive). Turning to `O=Nc1ccc(NO)cc1`, the Potency was > 92 µM (inactive). The same measure for `CCC(C)(C)OC`: > 92 µM (inactive).
